# Measured values from PubChem BioAssay (EPA / NIEHS).
# Inconclusive results are not listed. Active and inactive are the calls of the source. The calls were made as follows: active = hit-call score of the fitted dose curve at least 0.9, where 1 is the maximum; inconclusive = response in the unintended direction; inactive = score below 0.9.
# What was measured:
# [1] = target: human Dual Specificity Protein Phosphatase 3 (DUSP3), DUSP3 (gene 1845) (UniProt P51452); assay: NVS_ENZ_hDUSP3: NovaScreen (NVS) Enzymatic Assay for human Dual Specificity Protein Phosphatase 3 (DUSP3) (AID 2283152);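 also: phosphatase activity of recombinant human DUSP3 on a fluorogenic substrate without cells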
# Method in brief: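 Cell-free assay with recombinant human DUSP3 and fluorogenic substrate, read by fluorescence intensity. Primary screen ran duplicate at 25 uM; actives followed up in concentration series; loss of signal versus DMSO scored.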
# [2] = target: human Ephrin type-A Receptor 1 (EphA1), EPHA1 (gene 2041) (UniProt P21709); assay: NVS_ENZ_hEphA1: NovaScreen (NVS) Enzymatic Assay for human Ephrin type-A Receptor 1 (EphA1) (AID 2283158);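 also: activity is signal loss versus DMSO meaning EphA1 kinase inhibition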
# Method in brief: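 Biochemical kinase assay run cell-free; 1 h incubation; readout is fluorescence with mobility-shift separation of product. Concentration-response up to 50 uM for actives from a 25 uM screen.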
# [3] = target: human Caspase 2 (CASP2), CASP2 (gene 835) (UniProt P42575); assay: NVS_ENZ_hCASP2: NovaScreen (NVS) Enzymatic Assay for human Caspase 2 (CASP2) (AID 2283135)
# Method in brief: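 E. coli-expressed enzyme in a cell-free protease assay, fluorescence read 1 h after dosing. Compounds at 25 uM in duplicate, with concentration-response up to 50 uM for hits; loss of signal against DMSO baseline.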
# [4] = target: human Colony Stimulating Factor 1 Receptor (CSF1R), CSF1R (gene 1436) (UniProt P07333); assay: NVS_ENZ_hCSF1R: NovaScreen (NVS) Enzymatic Assay for human Colony Stimulating Factor 1 Receptor (CSF1R) (AID 2283150)
# Method in brief: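 Cell-free recombinant human CSF1R kinase with fluorescent substrate, product separated by electrophoretic mobility shift; read 1 h after dosing. Primary screen at 25 uM in duplicate, actives then in concentration-response up to 50 uM, relative to DMSO.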
# [5] = target: human Esterase Plasma (ES), BCHE (gene 590) (UniProt P06276); assay: NVS_ENZ_hES: NovaScreen (NVS) Enzymatic Assay for human Esterase Plasma (ES) (AID 2283157)
# Method in brief: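 Cell-free enzyme assay using esterase extracted from human plasma; colorimetric absorbance read 0.25 hour after dosing. Single-concentration duplicate screen at 25 uM, then concentration-response up to 50 uM; loss of signal scored against DMSO baseline.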
# [6] = target: human AKT serine/threonine Kinase 1 (AKT1), AKT1 (gene 207) (UniProt P31749); assay: NVS_ENZ_hAKT1: NovaScreen (NVS) Enzymatic Assay for human AKT serine/threonine Kinase 1 (AKT1) (AID 2283138)
# Method in brief: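 Recombinant AKT1, specific substrate, cell-free; 1 h; fluorescence intensity/electrophoretic mobility shift. Duplicate single-point 25 uM, then singleton CRC max 50 uM. DMSO = negative control/baseline; signal loss = inhibition.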
# [7] = target: human AKT serine/threonine Kinase 2 (AKT2), AKT2 (gene 208) (UniProt P31751); assay: NVS_ENZ_hAKT2: NovaScreen (NVS) Enzymatic Assay for human AKT serine/threonine Kinase 2 (AKT2) (AID 2283141)
# Method in brief: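 Cell-free fluorescence/electrophoretic mobility shift readout of recombinant human AKT2 activity, 1 h after chemical dosing. Duplicate primary screen at 25 uM, then singleton concentration-response up to 50 uM; loss of signal versus DMSO baseline.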
# [8] = target: human AMP-activated Protein Kinase, alpha 1 (AMPKa1), PRKAA1 (gene 5562) (UniProt Q13131); assay: NVS_ENZ_hAMPKa1: NovaScreen (NVS) Enzymatic Assay for human AMP-activated Protein Kinase, alpha 1 (AMPKa1) (AID 2283130)
# Method in brief: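 Recombinant human AMPKα1 activity was measured cell-free by fluorescent substrate conversion with electrophoretic mobility-shift separation, 1 h after dosing. Duplicate single-point screening was at 25 uM; actives (≥30% inhibition) were retested in concentration-response up to 50 uM.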
# [9] = target: human Casein Kinase 1-delta (CK1D), CSNK1D (gene 1453) (UniProt P48730); assay: NVS_ENZ_hCK1D: NovaScreen (NVS) Enzymatic Assay for human Casein Kinase 1-delta (CK1D) (AID 2283148)
# Method in brief: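 Recombinant human CK1-delta, cell-free; fluorescent substrate with electrophoretic mobility-shift separation of product, read 1 h after dosing. Single 25 uM duplicate screen, then concentration-response up to 50 uM; loss of signal vs DMSO.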
# [10] = target: human Epidermal Growth Factor Receptor (EGFR), EGFR (gene 1956) (UniProt P00533); assay: NVS_ENZ_hEGFR: NovaScreen (NVS) Enzymatic Assay for human Epidermal Growth Factor Receptor (EGFR) (AID 2283151)
# Method in brief: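 Cell-free kinase assay, fluorescence plus electrophoretic mobility shift separating substrate and product, read 1 hour after dosing; loss of signal vs DMSO. Duplicate screen at 25 uM, then concentration-response to 50 uM.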
# [11] = target: human Beta-secretase (BACE), BACE1 (gene 23621) (UniProt P56817); assay: NVS_ENZ_hBACE: NovaScreen (NVS) Enzymatic Assay for human Beta-secretase (BACE) (AID 2283140);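 also: hits are inhibitors that reduce fluorescent substrate signal versus DMSO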
# Method in brief: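 Compounds were first tested in duplicate at 25 uM, then actives in concentration series, against recombinant BACE1 from SF9 cells. Enzyme activity was measured by fluorescence intensity 1 hour after dosing, with DMSO as negative control.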
# [12] = target: human Acetylcholinesterase (AChE), ACHE (gene 43) (UniProt P22303); assay: NVS_ENZ_hAChE: NovaScreen (NVS) Enzymatic Assay for human Acetylcholinesterase (AChE) (AID 2283129)
# Method in brief: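 Cell-free colorimetric enzyme-activity assay; compounds read 0.33 hour after dosing, loss of signal vs DMSO baseline. Primary screen in duplicate at 25 uM single concentration, with active compounds retested in concentration series.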
# [13] = target: human Elastase, ELANE (gene 1991) (UniProt P08246); assay: NVS_ENZ_hElastase: NovaScreen (NVS) Enzymatic Assay for human Elastase (AID 2283153)
# Method in brief: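 Cell-free elastase from human neutrophils, 1.5 h after dosing, activity read by absorbance. Primary screen in duplicate at 25 uM; hits (e.g., 30% inhibition) rerun in singleton concentration-response up to 50 uM, fitted versus DMSO.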
# rat CYP2B1, gene 24300 = assay: NVS_ADME_rCYP2B1: NovaScreen (NVS) CYP450-related Enzyme Activity (ADME) Assay for rat CYP2B1 (AID 2283117)
# Method in brief: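 Recombinant rat CYP2B1 with fluorogenic substrate, read at 0.75 h. Primary screen in duplicate at 10 uM; compounds meeting threshold (e.g., 30% inhibition) re-run in concentration-response up to 20 uM. Fitted against acetonitrile control.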
# rat CYP3A1, gene 25642 = assay: NVS_ADME_rCYP3A1: NovaScreen (NVS) CYP450-related Enzyme Activity (ADME) Assay for rat CYP3A1 (AID 2283126)
# Method in brief: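 Cell-free recombinant CYP assay with fluorescent substrate, read 0.5 h after dosing. Screened at 10 uM in duplicate, hits at up to 20 uM in concentration-response; loss of signal versus acetonitrile baseline.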
# [14] = target: rat CYP3A2, Cyp3a2 (gene 266682) (UniProt P05183); assay: NVS_ADME_rCYP3A2: NovaScreen (NVS) CYP450-related Enzyme Activity (ADME) Assay for rat CYP3A2 (AID 2283128)
# Method in brief: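 Cell-free rat CYP3A2 enzyme assay with fluorescent substrate, read 0.5 h after dosing. Primary duplicate screen at 10 uM; actives run in concentration-response up to 20 uM, relative to acetonitrile baseline.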
# [15] = target: human Caspase 5 (CASP5), CASP5 (gene 838) (UniProt P51878); assay: NVS_ENZ_hCASP5: NovaScreen (NVS) Enzymatic Assay for human Caspase 5 (CASP5) (AID 2283137)
# Method in brief: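 E. coli-derived enzyme, cell-free, 2 h incubation, fluorescence intensity. 25 uM duplicate single-point; hits → concentration series to 50 uM. DMSO baseline, positive/negative controls on every plate.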
# [16] = target: human Ephrin type-A Receptor 2 (EphA2), EPHA2 (gene 1969) (UniProt P29317); assay: NVS_ENZ_hEphA2: NovaScreen (NVS) Enzymatic Assay for human Ephrin type-A Receptor 2 (EphA2) (AID 2283155)
# Method in brief: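 Cell-free recombinant EphA2 kinase with specific substrate, 1 h, fluorescence with electrophoretic mobility-shift separation of substrate and product. Primary screen at 25 uM in duplicate; hits retested in singleton concentration-response up to 50 uM, referenced to DMSO.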
# Sequence of human Esterase Plasma (ES), BCHE (gene 590) (P06276 whole entry, looked up): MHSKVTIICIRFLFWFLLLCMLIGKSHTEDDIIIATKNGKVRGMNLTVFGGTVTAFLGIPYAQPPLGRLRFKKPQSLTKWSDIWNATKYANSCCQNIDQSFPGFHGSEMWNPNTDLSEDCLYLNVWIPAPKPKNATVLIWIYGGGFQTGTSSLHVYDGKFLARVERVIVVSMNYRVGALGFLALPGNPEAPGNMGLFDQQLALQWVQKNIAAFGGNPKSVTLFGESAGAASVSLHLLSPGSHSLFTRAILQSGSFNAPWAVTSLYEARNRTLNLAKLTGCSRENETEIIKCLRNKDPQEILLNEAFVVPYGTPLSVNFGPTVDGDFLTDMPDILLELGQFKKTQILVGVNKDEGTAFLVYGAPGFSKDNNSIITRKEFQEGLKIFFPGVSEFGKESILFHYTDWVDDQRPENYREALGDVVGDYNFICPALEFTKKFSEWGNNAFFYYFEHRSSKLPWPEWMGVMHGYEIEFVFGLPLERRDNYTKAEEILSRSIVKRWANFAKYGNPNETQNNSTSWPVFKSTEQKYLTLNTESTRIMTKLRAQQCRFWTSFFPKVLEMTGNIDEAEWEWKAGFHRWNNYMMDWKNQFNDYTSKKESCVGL
# Sequence of human Dual Specificity Protein Phosphatase 3 (DUSP3), DUSP3 (gene 1845) (P51452 whole entry, looked up): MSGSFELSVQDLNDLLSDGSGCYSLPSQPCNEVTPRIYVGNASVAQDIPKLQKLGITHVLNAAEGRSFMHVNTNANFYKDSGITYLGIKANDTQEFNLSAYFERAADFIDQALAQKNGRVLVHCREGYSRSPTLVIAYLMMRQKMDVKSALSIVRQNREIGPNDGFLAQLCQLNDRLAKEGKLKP
# Sequence of human Casein Kinase 1-delta (CK1D), CSNK1D (gene 1453) (P48730 whole entry, looked up): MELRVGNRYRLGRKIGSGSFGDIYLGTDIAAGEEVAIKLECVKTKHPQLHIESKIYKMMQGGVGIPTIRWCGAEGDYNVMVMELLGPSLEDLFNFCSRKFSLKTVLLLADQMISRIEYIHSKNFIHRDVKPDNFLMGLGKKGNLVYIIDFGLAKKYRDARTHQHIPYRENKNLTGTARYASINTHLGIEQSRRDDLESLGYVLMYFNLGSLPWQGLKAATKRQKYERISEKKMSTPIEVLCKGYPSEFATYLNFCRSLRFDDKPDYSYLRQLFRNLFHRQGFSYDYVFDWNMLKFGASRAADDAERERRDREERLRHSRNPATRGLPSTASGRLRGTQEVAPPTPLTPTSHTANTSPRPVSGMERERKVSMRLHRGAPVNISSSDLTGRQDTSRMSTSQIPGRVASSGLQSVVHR
# Sequence of human Ephrin type-A Receptor 1 (EphA1), EPHA1 (gene 2041) (P21709 whole entry, looked up): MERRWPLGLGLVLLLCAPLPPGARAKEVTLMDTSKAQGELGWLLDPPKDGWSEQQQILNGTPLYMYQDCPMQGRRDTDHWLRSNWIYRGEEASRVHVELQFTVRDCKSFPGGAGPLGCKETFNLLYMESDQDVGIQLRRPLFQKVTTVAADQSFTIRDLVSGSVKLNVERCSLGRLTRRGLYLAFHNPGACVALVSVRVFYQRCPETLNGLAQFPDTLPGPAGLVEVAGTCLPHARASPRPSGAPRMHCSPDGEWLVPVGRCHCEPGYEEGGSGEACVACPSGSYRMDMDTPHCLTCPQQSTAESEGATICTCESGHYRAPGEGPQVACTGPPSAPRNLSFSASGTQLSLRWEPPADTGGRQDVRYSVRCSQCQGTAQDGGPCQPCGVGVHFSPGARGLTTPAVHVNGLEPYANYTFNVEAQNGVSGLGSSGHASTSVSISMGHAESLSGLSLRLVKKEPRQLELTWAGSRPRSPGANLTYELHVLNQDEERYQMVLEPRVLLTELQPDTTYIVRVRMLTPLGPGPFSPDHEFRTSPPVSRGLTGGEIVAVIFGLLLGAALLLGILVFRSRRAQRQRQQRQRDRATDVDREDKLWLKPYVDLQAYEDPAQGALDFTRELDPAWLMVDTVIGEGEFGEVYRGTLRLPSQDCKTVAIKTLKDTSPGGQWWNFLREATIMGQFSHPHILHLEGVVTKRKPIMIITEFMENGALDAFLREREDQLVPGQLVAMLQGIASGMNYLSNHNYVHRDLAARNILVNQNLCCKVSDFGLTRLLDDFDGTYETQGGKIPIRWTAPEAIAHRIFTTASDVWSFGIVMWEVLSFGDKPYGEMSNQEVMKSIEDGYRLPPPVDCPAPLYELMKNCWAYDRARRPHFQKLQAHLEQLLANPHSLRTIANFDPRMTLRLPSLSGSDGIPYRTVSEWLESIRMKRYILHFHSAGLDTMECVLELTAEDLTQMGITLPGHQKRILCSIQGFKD
# Sequence of human AMP-activated Protein Kinase, alpha 1 (AMPKa1), PRKAA1 (gene 5562) (Q13131 whole entry, looked up): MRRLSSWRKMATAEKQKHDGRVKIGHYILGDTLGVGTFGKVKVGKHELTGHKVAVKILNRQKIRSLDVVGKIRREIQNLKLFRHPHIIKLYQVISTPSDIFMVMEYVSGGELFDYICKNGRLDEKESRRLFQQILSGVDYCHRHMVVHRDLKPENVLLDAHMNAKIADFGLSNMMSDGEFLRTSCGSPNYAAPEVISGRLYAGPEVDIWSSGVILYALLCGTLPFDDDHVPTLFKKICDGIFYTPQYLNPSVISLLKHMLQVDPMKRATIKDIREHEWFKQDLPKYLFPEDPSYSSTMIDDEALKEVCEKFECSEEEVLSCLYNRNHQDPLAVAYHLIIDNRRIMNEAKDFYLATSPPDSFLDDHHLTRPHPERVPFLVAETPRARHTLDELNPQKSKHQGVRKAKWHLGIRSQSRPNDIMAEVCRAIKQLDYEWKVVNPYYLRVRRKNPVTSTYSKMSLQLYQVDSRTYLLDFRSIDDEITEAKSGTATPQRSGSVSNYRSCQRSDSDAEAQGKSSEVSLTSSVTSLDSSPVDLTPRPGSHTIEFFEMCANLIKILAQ
# Sequence of human Epidermal Growth Factor Receptor (EGFR), EGFR (gene 1956) (P00533 whole entry, looked up): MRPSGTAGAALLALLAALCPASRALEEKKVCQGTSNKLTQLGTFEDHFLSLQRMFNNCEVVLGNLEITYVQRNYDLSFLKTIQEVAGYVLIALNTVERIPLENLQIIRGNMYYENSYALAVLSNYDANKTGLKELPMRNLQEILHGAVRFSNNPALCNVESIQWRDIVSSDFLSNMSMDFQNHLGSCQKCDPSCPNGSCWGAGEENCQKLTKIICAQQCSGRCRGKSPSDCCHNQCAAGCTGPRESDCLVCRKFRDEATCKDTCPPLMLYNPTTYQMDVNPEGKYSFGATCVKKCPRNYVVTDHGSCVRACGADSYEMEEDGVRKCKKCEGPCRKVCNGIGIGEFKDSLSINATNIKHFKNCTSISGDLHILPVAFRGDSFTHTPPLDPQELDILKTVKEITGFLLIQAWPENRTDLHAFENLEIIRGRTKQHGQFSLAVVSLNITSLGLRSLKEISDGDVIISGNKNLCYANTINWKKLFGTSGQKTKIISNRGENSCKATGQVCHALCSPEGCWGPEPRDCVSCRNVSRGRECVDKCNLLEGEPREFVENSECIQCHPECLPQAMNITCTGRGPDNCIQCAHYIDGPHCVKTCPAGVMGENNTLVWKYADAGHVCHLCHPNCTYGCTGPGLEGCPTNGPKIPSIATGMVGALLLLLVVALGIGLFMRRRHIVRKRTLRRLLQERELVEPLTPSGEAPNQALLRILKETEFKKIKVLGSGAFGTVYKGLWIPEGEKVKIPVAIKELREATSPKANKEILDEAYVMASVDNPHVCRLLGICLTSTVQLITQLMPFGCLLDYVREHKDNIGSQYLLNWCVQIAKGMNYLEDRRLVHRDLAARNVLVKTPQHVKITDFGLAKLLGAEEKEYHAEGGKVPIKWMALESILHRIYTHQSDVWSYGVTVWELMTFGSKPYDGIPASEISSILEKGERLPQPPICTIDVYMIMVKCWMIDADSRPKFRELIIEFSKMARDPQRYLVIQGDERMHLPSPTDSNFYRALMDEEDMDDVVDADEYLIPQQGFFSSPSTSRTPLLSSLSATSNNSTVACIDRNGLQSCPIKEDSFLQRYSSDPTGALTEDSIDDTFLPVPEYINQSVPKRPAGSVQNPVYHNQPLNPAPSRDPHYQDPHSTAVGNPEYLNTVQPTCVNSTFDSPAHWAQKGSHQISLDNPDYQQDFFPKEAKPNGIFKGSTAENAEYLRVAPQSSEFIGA
# Sequence of human AKT serine/threonine Kinase 1 (AKT1), AKT1 (gene 207) (P31749 whole entry, looked up): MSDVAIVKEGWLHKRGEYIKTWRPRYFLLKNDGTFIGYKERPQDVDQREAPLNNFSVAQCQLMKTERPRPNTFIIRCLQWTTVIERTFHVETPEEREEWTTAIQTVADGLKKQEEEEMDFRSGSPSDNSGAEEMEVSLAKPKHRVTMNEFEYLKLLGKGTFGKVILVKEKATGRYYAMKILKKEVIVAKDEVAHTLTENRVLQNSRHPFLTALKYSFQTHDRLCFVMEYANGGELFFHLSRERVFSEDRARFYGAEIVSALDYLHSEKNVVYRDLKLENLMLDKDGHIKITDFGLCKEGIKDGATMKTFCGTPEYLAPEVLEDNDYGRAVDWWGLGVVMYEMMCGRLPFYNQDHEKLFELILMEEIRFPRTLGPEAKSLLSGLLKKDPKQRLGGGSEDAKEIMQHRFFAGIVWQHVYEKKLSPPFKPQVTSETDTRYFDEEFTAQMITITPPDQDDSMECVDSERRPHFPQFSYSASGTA
# Sequence of human Caspase 2 (CASP2), CASP2 (gene 835) (P42575 whole entry, looked up): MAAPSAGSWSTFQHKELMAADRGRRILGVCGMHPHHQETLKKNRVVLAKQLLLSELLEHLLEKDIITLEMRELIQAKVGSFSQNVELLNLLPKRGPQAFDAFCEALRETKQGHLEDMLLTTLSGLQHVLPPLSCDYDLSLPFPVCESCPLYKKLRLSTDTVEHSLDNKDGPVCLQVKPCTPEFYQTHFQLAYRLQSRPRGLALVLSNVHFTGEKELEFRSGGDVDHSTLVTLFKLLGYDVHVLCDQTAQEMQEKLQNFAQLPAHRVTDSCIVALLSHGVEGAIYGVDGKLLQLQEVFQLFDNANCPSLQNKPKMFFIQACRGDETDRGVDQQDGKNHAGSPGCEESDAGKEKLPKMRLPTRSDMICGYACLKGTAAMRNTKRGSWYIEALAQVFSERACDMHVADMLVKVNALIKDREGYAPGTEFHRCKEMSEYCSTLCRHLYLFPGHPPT
smiles,measurement,setting,value
CC(C)Nc1ccc(Nc2ccccc2)cc1,AC50,[1],2.71 µM (active)
same,outcome,[2],inactive
COCCOCCO,outcome,[3],inactive
CCC(C)(C)c1ccc(O)cc1,outcome,[4],inactive
CCNc1nc(Cl)nc(NC(C)(C)C)n1,outcome,[5],inactive
Cc1cccc(N)c1,outcome,[6],inactive
CC(C)(C)c1ccc(O)cc1,outcome,[7],inactive
CSC(C)(C)C=NO,outcome,[8],inactive
same,outcome,[4],inactive
CCOP(=S)(OCC)SCn1nnc2ccccc2c1=O,AC50,[1],19.6 µM (active)
Cc1ccc(O)cc1C,outcome,[9],inactive
same,outcome,[10],inactive
O=[N+]([O-])c1ccccc1,outcome,[9],inactive
Nc1ccc2ccccc2c1,AC50,[5],13.7 µM (active)
CCOP(=S)(OCC)SCSc1ccc(Cl)cc1,AC50,[1],17.3 µM (active)
CCCN(CCC)c1c([N+](=O)[O-])cc(C(C)C)cc1[N+](=O)[O-],outcome,[11],inactive
CCCCN(CCCC)SN(C)C(=O)Oc1cccc2c1OC(C)(C)C2,AC50,[12],1.31 µM (active)
same,outcome,[3],inactive
same,outcome,[5],inactive
c1ccc2c(c1)Nc1ccccc1S2,outcome,[13],inactive
CCOP(=S)(Oc1ccc([N+](=O)[O-])cc1)c1ccccc1 (centres undefined),outcome,[6],inactive
CO/N=C(/C(=O)OC)c1ccccc1COc1ccccc1C,outcome,"rat CYP2B1, gene 24300",inactive
same,AC50,"rat CYP3A1, gene 25642",6.96 µM (active)
same,AC50,[14],6.28 µM (active)
CCOP(=S)(S)OCC,outcome,[15],inactive
same,AC50,[1],19.9 µM (active)
O=P(Oc1ccccc1)(Oc1ccccc1)Oc1ccccc1,outcome,[16],inactive
c1ccc(OP(Oc2ccccc2)Oc2ccccc2)cc1,outcome,[9],inactive
same,AC50,[13],37 µM (active)
O=P1(N(CCCl)CCCl)NCCCO1 (centres undefined),outcome,[8],inactive
same,outcome,[10],inactive
same,outcome,[5],inactive
Nc1ccc(Cl)cc1,outcome,[2],inactive
Cc1ccc([N+](=O)[O-])cc1C,outcome,[16],inactive
